Data from PubChem BioAssay.
Calls of active or inactive are those of the source.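 The calls were made as follows, unless noted: active = compounds that lower survival of HCT116 colon cancer cells in the luminescence readout, no numeric limit stated; inactive = the rest.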

Legend:
[1] = stimulators of nuclear beta-catenin in C2C12, primary screen, imaging, WNT3A-conditioned medium, mouse C2C12, NPC library (AID 1117326; in the data active = nuclear beta-catenin stimulation mostly above about 4.2%, no sharp cut-off; inactive = mostly below about 10%; also: reference of the scale not given here); conditions: stronger effect = higher value
[2] = stimulators of insulin release from INS-1E, primary screen, cell-based, 5 mM glucose, NPC library (AID 1117329;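 active = compound raises insulin release from rat beta cells at 5 mM glucose, no numeric limit stated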; also: reference of the scale not given here); conditions: rat INS-1E insulin secretion, at 10 µM, stronger effect = higher value
[3] = growth inhibition of GSK3B-pretreated HCT116 cells – cell-based, CellTiter-Glo, 0.2 to 20 µM (AID 1117336;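 active = compounds lowering colon cancer cell viability after pretreatment blocking the GSK3B kinase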); conditions: HCT116 viability after GSK3B inhibitor, at 20 µM, stronger effect = higher value
[4] = inhibition of endothelial tube formation, primary screen, imaging, VEGF stimulated, CD31 staining, tube area, NPC library (AID 1117340;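 active = compound that reduces growth-factor-driven endothelial tube area in a mixed cell culture, no cutoff stated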); conditions: VEGF-stimulated ADSC/ECFC co-culture, at 10 µM, stronger effect = higher value
[5] = glucagon-like peptide 1 release enhancers, primary assay, NCI-H716 cell line, NPC library (AID 1117341;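 active = compound raises GLP1 secretion from the human gut endocrine cells, with no numeric limit stated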; also: reference of the scale not given here); conditions: NCI-H716 cells, at 10 µM, stronger effect = higher value
[6] = HCT116 colon cancer cell growth inhibition, primary screen, CellTiter-Glo luminescence, NPC library (AID 1117342); conditions: at 20 µM (top of the series)
[7] = CellTiter-Glo luminescent readout of SW480 viability loss, NPC library primary (AID 1117343;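 active = compounds that lower viability of the colon cancer cells in the luminescence readout, with no numeric limit stated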); conditions: CellTiter-Glo luminescence; at 20 µM (top of the series)
[8] = decreased DLD-1 cellular survival, CellTiter-Glo luminescent readout, NPC compound collection, primary HTS (AID 1117346;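 active = compounds that lower survival of DLD-1 colon cancer cells in the luminescence readout, no cutoff given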); conditions: DLD-1 viability, CellTiter-Glo luminescence; at 20 µM (top of the series)

O=C1CC(c2ccc(Cl)cc2)CC(=O)N1
active: tube area decrease [4] -4.2%
inactive: nuclear beta-catenin stimulation ([1]; at 10 µM) -1.1% | insulin secretion stimulation [2] 1.8% | viability decrease [3] 2.1% | GLP1 secretion stimulation [5] 3.8% | inhibition of viability [6] 20.4% | viability decrease (inhibition) [7] -4.9% | viability decrease (inhibition) [8] 6.7%
-2.3%: nuclear beta-catenin stimulation ([1]; stimulation, at 2 µM)

CC(=O)Nc1ccn(C2COC(COC(=O)c3ccccc3)O2)c(=O)n1 (stereo unspecified)
active: viability decrease [3] 54% | tube area decrease [4] 100% | inhibition of viability [6] 56.5%
-0.9%: nuclear beta-catenin stimulation ([1]; stimulation, at 2 µM)
inactive: nuclear beta-catenin stimulation ([1]; at 10 µM) 8.2% | insulin secretion stimulation [2] 1% | GLP1 secretion stimulation [5] 1.2% | viability decrease (inhibition) [7] 26.9% | viability decrease (inhibition) [8] 29.9%

CCCCCCCCCCCC(=O)OCC(O)CO (stereo unspecified)
2.9%: nuclear beta-catenin stimulation ([1]; stimulation, at 2 µM)
inactive: nuclear beta-catenin stimulation ([1]; at 10 µM) -1.2% | insulin secretion stimulation [2] -1.1% | viability decrease [3] -3.8% | tube area decrease [4] 14.2% | GLP1 secretion stimulation [5] -3.3% | inhibition of viability [6] -2.2% | viability decrease (inhibition) [7] 44.7% | viability decrease (inhibition) [8] 44.9%

c1ccc(CCNc2nc(-c3ccccc3)cs2)cc1
0.6%: nuclear beta-catenin stimulation ([1]; stimulation, at 2 µM)
active: inhibition of viability [6] 57.7%
inactive: nuclear beta-catenin stimulation ([1]; at 10 µM) 1.5% | insulin secretion stimulation [2] -1.4% | viability decrease [3] 38.9% | tube area decrease [4] 34.9% | GLP1 secretion stimulation [5] -1.7% | viability decrease (inhibition) [7] 35.5% | viability decrease (inhibition) [8] 31.5%

CCCCCCCCCCCCSCCOCCO
inactive: nuclear beta-catenin stimulation ([1]; at 10 µM) 0.7% | insulin secretion stimulation [2] -1.7% | viability decrease [3] 9.65% | tube area decrease [4] 6.6% | GLP1 secretion stimulation [5] 1.9% | inhibition of viability [6] -38.8%
2%: nuclear beta-catenin stimulation ([1]; stimulation, at 2 µM)
active: viability decrease (inhibition) [7] 122% | viability decrease (inhibition) [8] 94.7%

CCCC(CCC)(C(=O)OCC)C(=O)OCC
inactive: nuclear beta-catenin stimulation ([1]; at 10 µM) -1.3% | insulin secretion stimulation [2] 2.1% | viability decrease [3] 11.4% | tube area decrease [4] -3.8% | GLP1 secretion stimulation [5] 3.5% | inhibition of viability [6] 12.2% | viability decrease (inhibition) [7] 1.4% | viability decrease (inhibition) [8] -4.9%
-2.9%: nuclear beta-catenin stimulation ([1]; stimulation, at 2 µM)

Cc1ncc(CO)c(CN)c1O
inactive: nuclear beta-catenin stimulation ([1]; at 10 µM) 1.3% | insulin secretion stimulation [2] 0.6% | viability decrease [3] 4.25% | tube area decrease [4] -13.4% | GLP1 secretion stimulation [5] 0.1% | inhibition of viability [6] -3.2% | viability decrease (inhibition) [8] 9.5%
2.3%: nuclear beta-catenin stimulation ([1]; stimulation, at 2 µM)
active: viability decrease (inhibition) [7] 91.3%

Nc1ccncc1N
0.5%: nuclear beta-catenin stimulation ([1]; stimulation, at 2 µM)
inactive: nuclear beta-catenin stimulation ([1]; at 10 µM) 0.2% | insulin secretion stimulation [2] -0.7% | viability decrease [3] -2.2% | tube area decrease [4] -31% | GLP1 secretion stimulation [5] 3.3% | inhibition of viability [6] 3.4% | viability decrease (inhibition) [7] 7.7% | viability decrease (inhibition) [8] 6.9%

CC(=O)OC[C@H]1O[C@@H](OC(C)=O)[C@H](OC(C)=O)[C@@H]1OC(C)=O
-1.5%: nuclear beta-catenin stimulation ([1]; stimulation, at 2 µM)
inactive: nuclear beta-catenin stimulation ([1]; at 10 µM) -0.3% | insulin secretion stimulation [2] -1.25% | viability decrease [3] -0.8% | tube area decrease [4] 9.6% | GLP1 secretion stimulation [5] -1.3% | inhibition of viability [6] 12.6% | viability decrease (inhibition) [7] 13.1% | viability decrease (inhibition) [8] 4.4%

COc1ccc(CC2c3cc(OC)c(OC)cc3CCN2CCC(=O)OCCCCCOC(=O)CCN2CCc3cc(OC)c(OC)cc3C2Cc2ccc(OC)c(OC)c2)cc1OC (stereo unspecified)
0.5%: nuclear beta-catenin stimulation ([1]; stimulation, at 2 µM)
inactive: nuclear beta-catenin stimulation ([1]; at 10 µM) -1.1% | insulin secretion stimulation [2] 2.2% | viability decrease [3] -6.9% | tube area decrease [4] -3.5% | GLP1 secretion stimulation [5] -3.9% | inhibition of viability [6] -6.4% | viability decrease (inhibition) [7] 39.7% | viability decrease (inhibition) [8] -10.6%

CCOC(=O)C(O)c1ccccc1 (stereo unspecified)
9.6%: nuclear beta-catenin stimulation ([1]; stimulation, at 2 µM)
inactive: nuclear beta-catenin stimulation ([1]; at 10 µM) 1.9% | insulin secretion stimulation [2] 0% | viability decrease [3] -1.8% | tube area decrease [4] -9.7% | GLP1 secretion stimulation [5] 0.1% | inhibition of viability [6] 1.4% | viability decrease (inhibition) [7] -10% | viability decrease (inhibition) [8] -2.3%

COc1cc(S(N)(=O)=O)cc(C(=O)O)c1OC
inactive: nuclear beta-catenin stimulation ([1]; at 10 µM) -0.6% | insulin secretion stimulation [2] 1.2% | viability decrease [3] 16.8% | GLP1 secretion stimulation [5] -1% | inhibition of viability [6] 23.4% | viability decrease (inhibition) [7] 18.9% | viability decrease (inhibition) [8] -9.9%
3.5%: nuclear beta-catenin stimulation ([1]; stimulation, at 2 µM)
active: tube area decrease [4] -3.6%

CCCCCCCCCCCCCCCCCC(=O)[O][Al]
-0.8%: nuclear beta-catenin stimulation ([1]; stimulation, at 2 µM)
inactive: nuclear beta-catenin stimulation ([1]; at 10 µM) 0.2% | insulin secretion stimulation [2] 0.8% | viability decrease [3] 2.3% | tube area decrease [4] -3.5% | GLP1 secretion stimulation [5] -1.2% | inhibition of viability [6] 5.4% | viability decrease (inhibition) [7] -3.6% | viability decrease (inhibition) [8] -0.7%

N/C(=N\N=C\c1ccc(Cl)cc1)N/N=C/c1ccc(Cl)cc1
inactive: nuclear beta-catenin stimulation ([1]; at 10 µM) 0.5% | insulin secretion stimulation [2] -0.1% | GLP1 secretion stimulation [5] -3.3%
active: viability decrease [3] 99.6% | tube area decrease [4] 108% | inhibition of viability [6] 99.3% | viability decrease (inhibition) [7] 103% | viability decrease (inhibition) [8] 102%
0.1%: nuclear beta-catenin stimulation ([1]; stimulation, at 2 µM)
